Experimental findings from PubChem BioAssay are described below.

Inconclusive results are not listed. Calls of active or inactive are those of the source.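 The calls were made as follows, unless noted: active = inhibition over a set limit, the all-compound mean plus 3 SD, in both replicate runs; inconclusive = over that limit in just one replicate run; inactive = at or under that limit in both runs.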

Test [1] in a line: reducers of endogenous Her2 protein level, primary screen, SKBR3 breast tumor cells, AlphaScreen, ATP viability (AID 461;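 active = Her2 level under about 52% in both replicate screens, with viability over 70% of control, limit read from the data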;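 as to Her2 level: lower value means less Her2 protein in the cells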;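 as to viability: percent of carrier control wells set as 100% viability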). The conditions noted are these: 18-24 h, measured here: SKBR3 viability, ATP luminescence, at 10 µM. For orientation: Alpha assays give light when donor and acceptor beads are brought close together.
The target of test [2] is Receptor tyrosine-protein kinase erbB-2 (Homo sapiens) (UniProt P04626). Described as above. The note with it: 18-24 h, at 10 µM, stronger effect = lower value.
Sequence of Receptor tyrosine-protein kinase erbB-2 (Homo sapiens) (P04626 whole entry, looked up): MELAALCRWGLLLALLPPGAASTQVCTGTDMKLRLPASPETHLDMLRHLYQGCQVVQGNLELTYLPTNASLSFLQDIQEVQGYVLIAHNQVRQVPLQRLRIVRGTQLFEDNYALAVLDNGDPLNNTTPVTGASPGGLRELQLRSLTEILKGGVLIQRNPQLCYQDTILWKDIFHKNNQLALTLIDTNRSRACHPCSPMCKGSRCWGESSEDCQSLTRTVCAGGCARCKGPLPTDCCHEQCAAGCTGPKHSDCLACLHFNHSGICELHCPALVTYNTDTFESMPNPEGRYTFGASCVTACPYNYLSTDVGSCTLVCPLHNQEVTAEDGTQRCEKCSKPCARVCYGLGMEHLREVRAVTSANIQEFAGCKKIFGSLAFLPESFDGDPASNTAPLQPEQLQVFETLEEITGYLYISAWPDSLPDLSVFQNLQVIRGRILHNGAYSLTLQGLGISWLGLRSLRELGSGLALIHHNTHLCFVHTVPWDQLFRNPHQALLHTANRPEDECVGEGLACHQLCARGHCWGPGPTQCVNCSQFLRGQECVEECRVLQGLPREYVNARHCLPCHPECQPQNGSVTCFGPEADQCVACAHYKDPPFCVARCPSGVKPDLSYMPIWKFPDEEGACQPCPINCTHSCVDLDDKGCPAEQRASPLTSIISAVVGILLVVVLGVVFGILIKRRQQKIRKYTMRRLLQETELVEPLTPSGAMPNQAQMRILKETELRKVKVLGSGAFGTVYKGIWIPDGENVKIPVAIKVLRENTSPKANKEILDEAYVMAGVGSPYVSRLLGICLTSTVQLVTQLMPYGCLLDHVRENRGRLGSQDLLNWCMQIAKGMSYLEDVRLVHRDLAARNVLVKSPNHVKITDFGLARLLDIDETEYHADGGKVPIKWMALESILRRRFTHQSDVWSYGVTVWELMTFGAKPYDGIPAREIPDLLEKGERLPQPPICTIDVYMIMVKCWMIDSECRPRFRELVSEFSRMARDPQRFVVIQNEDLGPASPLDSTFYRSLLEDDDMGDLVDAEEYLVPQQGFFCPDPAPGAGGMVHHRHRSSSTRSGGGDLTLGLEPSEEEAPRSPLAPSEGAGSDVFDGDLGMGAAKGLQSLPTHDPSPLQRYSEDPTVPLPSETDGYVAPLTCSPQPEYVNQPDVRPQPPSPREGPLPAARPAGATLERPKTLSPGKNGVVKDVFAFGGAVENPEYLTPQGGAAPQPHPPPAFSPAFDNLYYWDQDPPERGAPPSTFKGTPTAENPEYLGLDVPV
Test [3] can be described thus: SK-BR-3 cell growth inhibitors, pilot screen, 24 h, human (AID 572;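 active = viability at or below 10% of carrier control in both of two separate runs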;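 also: compound exposure lasted between 18 and 24 h rather than exactly 24 h; 100% = carrier-treated control wells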). The note with it: SK-BR-3 viability, CellTiter-Glo luminescence, at 10 µM, stronger effect = lower value. In general terms: In ATP-based viability assays light output follows the ATP content of the culture.
A short description of test [4]: HUVEC growth inhibition – cell-based, human, primary screen (AID 575;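 active = viability at or below 30% in both replicate assays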;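 also: 100% = median of untreated cell wells with 0.1% DMSO on each plate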). The conditions noted are these: HUVEC proliferation, CellTiter-Glo luminescence, 72 h; at 10 µM; stronger effect = lower value.
Test [5] can be described thus: reversal of MRP1-mediated doxorubicin resistance, pilot screen, H69AR cells, doxorubicin co-treatment (AID 601;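 active = viability loss from added drug above about 55%, and viability with drug at most 40%, in both replicates, limit read from the data, passing the limit was not always enough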). The note with it: CellTiter-Glo, 72 h, at 10 µM; for differential viability (reversal): stronger effect = higher value.
Test [6] is described as follows: 384-well plate pilot, post-Golgi transport modulator project, inhibition of yeast transport mutant growth (AID 636; in the data active = inhibition above about 31%). The note with it: absorbance 615 nm, about 18 h, stronger effect = higher value.
Test [7] can be described thus: growth suppression of yeast trafficking mutant, preliminary HTS, modulators of trafficking downstream of Golgi apparatus project, 1536-format plate, OD 615 nm (AID 637; in the data active = inhibition above about 30%). The conditions noted are these: yeast transport mutant growth, absorbance 615 nm, 18 h; stronger effect = higher value.
Test [8] can be described thus: OD615 S. cerevisiae growth inhibition, permissive medium, pilot counter-assay, permissive growth control for S. cerevisiae lifespan shortening project (AID 705;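 active = growth inhibition above 25% in both replicates, a cutoff set 3 SD above the mean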). The conditions noted are these: OD615, 24 h, at 10 µM, stronger effect = higher value.
Test [9] can be described thus: Restrictive medium S. cerevisiae growth inhibition, OD615, pilot screen of yeast lifespan reduction project, restrictive growth control (AID 706;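 active = growth inhibition above a set limit, 3 SD over mean compound inhibition, in both replicates, cut at about 43% in these data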;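 also: modified DeaD lifespan yeast strain shifted to restrictive glucose medium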). The note with it: OD615, 48 h, at 10 µM, stronger effect = higher value.
The nature of test [10]: viability gain of MRP-1-high H69AR cells under doxorubicin, pilot screen, MRP-1 activator project, CellTiter-Glo, duplicate (AID 807;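 active = viability increase at or above a cutoff of the median across tested compounds plus 3 SD, cut at about 8.5% in these data, passing the limit was not always enough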;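 also: compound pretreatment 18-22 h then 72 h combined with doxorubicin; 0% = doxorubicin alone and 100% = vehicle without doxorubicin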). The conditions noted are these: H69AR viability with doxorubicin, CellTiter-Glo luminescence; at 10 µM; stronger effect = higher value.
Test [11] can be described thus: growth suppression of beta-catenin knockout HCT116, pilot screen, human colon tumor cells (AID 823;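 active = cell viability at or below a set limit in both duplicate runs, the limit being the all-compound median minus 4 SD, cut at about 23% in these data, passing the limit was not always enough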;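 also: 0% = wells killed by 20 µM Hyamine and 100% = untreated DMSO cell wells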). The conditions noted are these: CellTiter-Glo, 60 h, at 10 µM, stronger effect = lower value.
Test [12] can be described thus: growth suppression of PTEN-deleted HCT116, pilot screen, cell-based, HCT116 clonal line, CellTiter-Glo (AID 824;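 active = viability at or below 27.92% in each of two runs, the all-compound median minus 4 SD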;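 also: 0% = 20 µM Hyamine control and 100% = vehicle cell control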). The note with it: 60 h, at 10 µM, stronger effect = lower value.
The nature of test [13]: inhibitors of the yeast RAM network, pilot screen, dse1pr::URA3 reporter, 5-FOA selection (AID 869).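 Also: 0% = DMSO wells with no growth and 100% = 10 µM 1-NA-PP1 with full growth; RAM network block rescues cells from 5-FOA so hits raise OD615 growth.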 The note with it: S. cerevisiae dse1pr::URA3 5-FOA growth, OD615, 2 d; at 10 µM; stronger effect = higher value; strain carries analog-sensitive mutant Cbk1 kinase.
Test [14] is described as follows: RAM signaling pathway blockade in yeast – S. cerevisiae, Pdr1DBD-CYC8 efflux-inhibited sensitized strain, primary screen (AID 1298;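 active = RAM network inhibition above 8.4% in each of two replicates, 3 SD over the compound average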;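 also: 0% = DMSO untreated cells without growth and 100% = 10 µM 1-NA-PP1 full growth; higher means more yeast growth rescued from 5-FOA killing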). The conditions noted are these: S. cerevisiae cbk1-as DSE1-URA3 strain, 5-FOA growth OD615, 2 d; at 50 µM; stronger effect = higher value.
Test [15] in a line: growth inhibitors of H69AR lung tumor, primary screen, human, duplicate replicates (AID 580;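 active = viability at or under a set limit in both replicates, limit being median viability minus 3 SD, cut at about 48% in these data, passing the limit was not always enough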;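 also: 100% = mean luminescence of untreated wells and 0% = no signal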). The note with it: H69AR lung tumor cells viability, ATP luminescence, 72 h; at 10 µM; stronger effect = lower value.
Setting [16] is: H69AR cells + 2 uM doxorubicin, measured here: viability with 2 uM doxorubicin, stronger effect = lower value.
The mark [17] stands for this setting: H69AR cells, compound alone cytotoxicity.

Regarding `COc1ccc(Nc2ncnc3c2cnn3-c2ccccc2)cc1OC`, the viability was 82.5% in test [1]; 82.5% (inactive) in test [3]; 59.4% (inactive) in test [4]; 73.7% in test [5] (setting [16]); 42.7% in test [5] (setting [17]); 107% (inactive) in test [11]. Also, the viability in test [12] was 97.7% (inactive). Also, in [2], the Her2 level was 91% (inactive). For the same compound, in [5] (H69AR cells + 2 uM doxorubicin), the differential viability (reversal) was -31% (inactive). Also, the inhibition was 0.27% (inactive) in test [6], -9.33% (inactive) in [7] and 0.635% (inactive) in test [13]. In addition, the figures for the growth inhibition in test [8] and in test [9] were -4.18% (inactive) and -24.4% (inactive), respectively. The viability increase in test [10] was -0.97% (inactive). Also, the RAM network inhibition in [14] is 5.61% (inactive).
On to `Cc1cc(C)c2c(=O)n(CC(=O)NCCCN3CCOCC3)sc2n1`, for which the viability in test [1] is 98%; in [3] it was 98% (inactive); in [4], 64.1% (inactive); in [5] (setting [16]), 35.5%; in [5] (setting [17]), 39.8%; in test [12], 56.5% (inactive). The Her2 level in test [2] is 89.5% (inactive). In test [5] (H69AR cells + 2 uM doxorubicin), the differential viability (reversal) is 4.36% (inactive). In addition, the inhibition was -4.53% (inactive) in [6], -2.67% (inactive) in [7] and 1.51% (inactive) in [13]. Also, the growth inhibition in test [8] was 4.33% (inactive); in test [9], 0.575% (inactive). In addition, the viability increase in [10] was -4.85% (inactive). The RAM network inhibition in [14] was 3.11% (inactive).
For the compound `OC(CNCCc1ccccc1)c1ccccc1` (stereo unspecified), the viability in test [3] was 101% (inactive); in test [4], 101% (inactive); in test [15], 91.2% (inactive); in [5] (setting [16]), 81.4%; in test [5] (setting [17]) it was 91.2%; in test [11] it was 95.4% (inactive). Further, in test [12], the viability is 94.1% (inactive). In addition, the differential viability (reversal) in test [5] (H69AR cells + 2 uM doxorubicin) was 9.8% (inactive). Also, the inhibition in test [6] was -5.07% (inactive); in test [7], 2.36% (inactive); in test [13], 0.865% (inactive). The figures for the growth inhibition in [8] and in [9] were -6.34% (inactive) and -6.08% (inactive), respectively. In addition, in test [10], the viability increase is -0.36% (inactive). Besides, in [14], the RAM network inhibition was 0.66% (inactive).
Consider `CN(C)c1ccc(NC(=O)Cn2cc3c(n2)CCCC3)cc1`, for which the viability was 77.5% in [1]; 77.5% (inactive) in test [3]; 74% (inactive) in [15]; 84.1% in test [5] (setting [16]); 74% in test [5] (setting [17]); 64.2% (inactive) in [11]. Further, the viability in test [12] is 62% (inactive). Moreover, the Her2 level in [2] was 67% (inactive). In addition, the differential viability (reversal) in test [5] (H69AR cells + 2 uM doxorubicin) was -10.1% (inactive). The inhibition in test [6] was -4.13% (inactive); in test [7] it was -5% (inactive); in [13], 2% (inactive). Further, the values for the growth inhibition in test [8] and in [9] were 11.9% (inactive) and 13.9% (inactive), respectively. Moreover, the viability increase in [10] was -2.45% (inactive). For the same compound, in test [14], the RAM network inhibition is 1.84% (inactive).
For `CC(=O)n1cc(-c2ccncc2)c2ccccc21`, the viability in [1] is 94%; in test [3], 94% (inactive); in test [15] it was 85.3% (inactive); in test [5] (setting [16]), 79.2%; in test [5] (setting [17]) it was 85.3%; in test [11], 86.7% (inactive). Also, in test [12], the viability is 82.6% (inactive). Further, the Her2 level in [2] was 108% (inactive). Moreover, the differential viability (reversal) in test [5] (H69AR cells + 2 uM doxorubicin) is 6.14% (inactive). In addition, the inhibition in [6] is -7.2% (inactive); in test [7] it was -3% (inactive); in test [13], 0.135% (inactive). In addition, the growth inhibition was -5.77% (inactive) in test [8] and -1.47% (inactive) in [9]. In addition, the viability increase in test [10] is -3.7% (inactive). Also, in [14], the RAM network inhibition was 0.27% (inactive).
With `CCOC(=O)c1ccc(N=c2sc(C(=O)OC)cc(=O)n2Cc2ccco2)cc1`, the viability is 110% in test [1]; 110% (inactive) in test [3]; 1.51% (active) in test [15]; 1.24% in test [5] (setting [16]); 1.51% in test [5] (setting [17]); 5.04% (active) in test [11]. In addition, in [12], the viability was 1.63% (active). Also, the Her2 level in test [2] is -1.5% (active). In [5] (H69AR cells + 2 uM doxorubicin), the differential viability (reversal) was 0.27% (inactive). For the same compound, the inhibition in test [6] is -3.21% (inactive); in test [7] it was -1.33% (inactive); in [13], 1.42% (inactive). The growth inhibition in test [8] was -11.7% (inactive); in [9], -2.14% (inactive). Moreover, in test [10], the viability increase is -8.48% (inactive). Moreover, the RAM network inhibition in [14] was 7.3% (inactive).
For `O=C(NCCN1C(=O)C2C3C=CC(C3)C2C1=O)Nc1ccccn1` (stereo unspecified), the viability in [1] is 114%; in [3] it was 114% (inactive); in [15], 95.8% (inactive); in test [5] (setting [16]), 83.3%; in test [5] (setting [17]) it was 95.8%; in [11], 107% (inactive). The viability in test [12] was 92.2% (inactive). For the same compound, the Her2 level in test [2] is 102% (inactive). In [5] (H69AR cells + 2 uM doxorubicin), the differential viability (reversal) was 12.5% (inactive). Further, the inhibition in [6] was -3.6% (inactive); in test [7], -2.33% (inactive); in test [13], 0.595% (inactive). Moreover, the figures for the growth inhibition in test [8] and in test [9] were 5% (inactive) and -0.24% (inactive), respectively. The viability increase in test [10] was -0.81% (inactive). Moreover, in test [14], the RAM network inhibition is 3.24% (inactive).
For `Cc1cc(=O)oc2c1ccc1oc(/C(=N/O)c3ccccc3)c(C)c12`, the viability in test [1] was 84%; in test [3], 84% (inactive); in [15], 74.5% (inactive); in test [5] (setting [16]) it was 91.7%; in test [5] (setting [17]) it was 74.5%; in test [11] it was 80.8% (inactive). For the same compound, the viability in test [12] is 65.4% (inactive). Further, in [2], the Her2 level was 112% (inactive). Further, the differential viability (reversal) in [5] (H69AR cells + 2 uM doxorubicin) is -17.2% (inactive). Besides, the inhibition was 8.46% (inactive) in [6], 17.2% (inactive) in test [7] and 0.035% (inactive) in test [13]. Also, the growth inhibition in [8] is -11% (inactive); in test [9], 10.6% (inactive). In addition, in [10], the viability increase is 5.23% (inactive). Besides, the RAM network inhibition in [14] is 9.44% (inactive).
As to `O=C(c1ccc2snnc2c1)N1CCOCC1`, the viability in [3] is 101% (inactive); in [4], 90.2% (inactive); in test [15], 102% (inactive); in test [5] (setting [16]) it was 88.9%; in test [5] (setting [17]), 102%; in test [11], 102% (inactive). For the same compound, the viability in test [12] is 99.4% (inactive). Moreover, the differential viability (reversal) in [5] (H69AR cells + 2 uM doxorubicin) was 12.8% (inactive). For the same compound, the inhibition was -1.73% (inactive) in test [6], -0.55% (inactive) in [7] and 1.69% (inactive) in test [13]. The growth inhibition in [8] was 0.235% (inactive); in test [9], -15.9% (inactive). Also, the viability increase in [10] was 0.28% (inactive). For the same compound, in [14], the RAM network inhibition is 1.07% (inactive).
For the compound `O=C(Nc1nc2c(s1)CCCC2)C1COc2ccccc2O1` (stereo unspecified), the viability was 103% (inactive) in test [3]; 63.1% (inactive) in test [4]; 88.3% (inactive) in [15]; 99% in test [5] (setting [16]); 88.3% in test [5] (setting [17]); 90.3% (inactive) in test [11]. For the same compound, the viability in test [12] was 87% (inactive). In test [5] (H69AR cells + 2 uM doxorubicin), the differential viability (reversal) is -10.7% (inactive). Further, the inhibition in test [6] is -4.27% (inactive); in test [7], -5.25% (inactive); in test [13] it was 0.75% (inactive). Further, the growth inhibition is -5.28% (inactive) in test [8] and -7.76% (inactive) in test [9]. Also, the viability increase in test [10] is 0.74% (inactive). Also, the RAM network inhibition in [14] is 0.16% (inactive).

A word on the viability: it is a read-out of living cells in per cent, often relative to untreated cells. As a reminder, the inhibition is the change of the read-out against control, counted positive when it falls.
